Laboratory results published in the supplement of paper PMC10681739.

Columns and labels:
ETS1 [1] = biological target: T1, ETS1 (UniProt P14921); assay: ETS1 binding intensity (PBM fluorescence), ETS1 alone (arbitrary fluorescence units); higher = stronger binding; conditions: ETS1 concentration 1 nM; RUNX1 concentration 0 nM
T1 sequence: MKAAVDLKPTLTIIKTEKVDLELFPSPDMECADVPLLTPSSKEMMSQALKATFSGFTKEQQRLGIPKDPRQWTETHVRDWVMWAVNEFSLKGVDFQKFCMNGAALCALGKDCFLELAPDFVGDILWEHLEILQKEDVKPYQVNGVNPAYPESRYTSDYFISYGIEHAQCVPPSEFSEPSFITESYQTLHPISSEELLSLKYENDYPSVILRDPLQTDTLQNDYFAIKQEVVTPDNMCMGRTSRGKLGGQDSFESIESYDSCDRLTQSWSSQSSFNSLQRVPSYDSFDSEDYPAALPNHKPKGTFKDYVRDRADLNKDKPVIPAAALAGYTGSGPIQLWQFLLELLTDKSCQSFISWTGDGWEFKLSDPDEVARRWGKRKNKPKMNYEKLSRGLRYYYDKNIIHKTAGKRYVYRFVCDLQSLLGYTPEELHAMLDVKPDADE

ETS1 [2] = biological target: T1, ETS1; assay: ETS1 binding intensity (PBM fluorescence) in presence of RUNX1, normalised to ETS1-only experiment (arbitrary fluorescence units); higher = stronger binding; conditions: ETS1 concentration 1 nM; RUNX1 concentration 25 nM
RUNX1 [3] = biological target: RUNX1 (UniProt Q01196); assay: RUNX1 binding intensity (PBM fluorescence) in presence of ETS1, normalised to RUNX1-only experiment (arbitrary fluorescence units); higher = stronger binding; conditions: RUNX1 concentration 2 nM; ETS1 concentration 25 nM
Chain of RUNX1 (Q01196 whole entry): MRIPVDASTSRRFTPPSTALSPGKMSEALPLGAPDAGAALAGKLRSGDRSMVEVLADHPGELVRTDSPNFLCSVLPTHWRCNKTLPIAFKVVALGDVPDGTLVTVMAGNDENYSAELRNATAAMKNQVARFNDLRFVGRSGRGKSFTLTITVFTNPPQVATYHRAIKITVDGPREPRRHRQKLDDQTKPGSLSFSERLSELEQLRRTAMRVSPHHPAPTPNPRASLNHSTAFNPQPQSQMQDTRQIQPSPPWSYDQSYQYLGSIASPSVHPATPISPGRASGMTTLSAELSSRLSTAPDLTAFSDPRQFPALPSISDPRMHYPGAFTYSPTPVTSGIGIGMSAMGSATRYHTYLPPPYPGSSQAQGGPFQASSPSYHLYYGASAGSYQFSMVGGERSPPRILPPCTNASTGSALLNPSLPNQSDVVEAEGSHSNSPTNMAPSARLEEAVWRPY
Experimental: (§1)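 Cooperative gcPBM on 36-bp genomic probes with neighbouring ETS1 and RUNX1 sites. Recombinant human RUNX1 (2 nM) was incubated alone or with ETS1 (25 nM) and detected with anti-RUNX1 antibody plus Alexa488 secondary. Values are medians over 4 replicate spots; the RUNX1+ETS1 data were normalised to the RUNX1-only data. The probes sit in constant array flanks that are not printed.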

RUNX1 [4] = biological target: RUNX1 (UniProt Q01196); assay: RUNX1 binding intensity (PBM fluorescence), RUNX1 alone (arbitrary fluorescence units); higher = stronger binding; conditions: RUNX1 concentration 2 nM; ETS1 concentration 0 nM
Experimental: as §1
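Throughout, for RUNX1 binding intensity (PBM fluorescence) in presence of ETS1, normalised to RUNX1-only experiment: Full-length recombinant human ETS1 or RUNX1 bound to double-stranded 36-bp genomic probes on microarrays, detected by protein-specific primary antibody and Alexa488 secondary, spot fluorescence as median of four replicate spots.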
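Throughout, for RUNX1 binding intensity (PBM fluorescence), RUNX1 alone: Full-length recombinant human RUNX1 bound to double-stranded 36-bp genomic probes on a high-density microarray, scored as Alexa488 fluorescence per spot via anti-RUNX1 antibody, median of four replicate spots.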

## TGGGGTGGTGACATGGGATGTGGTTTTGGGGTTGCA
ETS1 [1]
  ETS1 binding intensity: 510
ETS1 [2]
  ETS1 binding intensity: 3860
RUNX1 [3]
  RUNX1 binding intensity: 1070

## CCCACCCAGGAAGCCGTCCTAACCACAACAGCCCTC
ETS1 [1]
  ETS1 binding intensity: 514
ETS1 [2]
  ETS1 binding intensity: 2580
RUNX1 [3]
  RUNX1 binding intensity: 6790

## CATTTACAGAAAAGGAAACCGCAAGTTTGAGCAAGT
ETS1 [1]
  ETS1 binding intensity: 976
ETS1 [2]
  ETS1 binding intensity: 2150
RUNX1 [3]
  RUNX1 binding intensity: 30700

## TCTCTTCCGTTCTCTGGTAGCTTTGTGGTAGCTTTG
ETS1 [1]
  ETS1 binding intensity: 369
ETS1 [2]
  ETS1 binding intensity: 534
RUNX1 [3]
  RUNX1 binding intensity: 2710

## GTTGCCCCACTTCCTGCCAGTGGTTTTTGGTTGGCC
ETS1 [1]
  ETS1 binding intensity: 2660
ETS1 [2]
  ETS1 binding intensity: 4220
RUNX1 [3]
  RUNX1 binding intensity: 4040

## AGACCCGGAAATGGTGGGTGTTTCTTGCAACCACGG
ETS1 [1]
  ETS1 binding intensity: 1810
ETS1 [2]
  ETS1 binding intensity: 2290
RUNX1 [3]
  RUNX1 binding intensity: 1240

## TTCACAACACAGGATGTGCGGTATTATACGGCAAAG
ETS1 [1]
  ETS1 binding intensity: 5120
ETS1 [2]
  ETS1 binding intensity: 11200
RUNX1 [3]
  RUNX1 binding intensity: 2390

## TCTCCCGGAACTGCTCCTTCACCATGATGACCGCTG
ETS1 [1]
  ETS1 binding intensity: 590
ETS1 [2]
  ETS1 binding intensity: 542
RUNX1 [3]
  RUNX1 binding intensity: 1090

## CCACGGCTGGCTTCCTGTGTGGTTGGCACGCCTTAC
ETS1 [1]
  ETS1 binding intensity: 951
ETS1 [2]
  ETS1 binding intensity: 1210
RUNX1 [3]
  RUNX1 binding intensity: 1620

## TCCGGAAGTCGGAGGAACACCCCAGCCGCCGCAGCC
ETS1 [1]
  ETS1 binding intensity: 1840
ETS1 [2]
  ETS1 binding intensity: 2010
RUNX1 [3]
  RUNX1 binding intensity: 988

## AGGAGTGTCACTTCCTCTTTCCTCACCACAGCCTCC
ETS1 [1]
  ETS1 binding intensity: 1100
ETS1 [2]
  ETS1 binding intensity: 1440
RUNX1 [3]
  RUNX1 binding intensity: 1890

## GGGCGGGTCAGCGGAAGTGAGGGCGGTTGAGGCTGG
ETS1 [1]
  ETS1 binding intensity: 4740
ETS1 [2]
  ETS1 binding intensity: 4550
RUNX1 [3]
  RUNX1 binding intensity: 1320

## CTGAGACCTCGGGCAGGATGTGGCTTCCCCAGAGTT
ETS1 [1]
  ETS1 binding intensity: 4700
ETS1 [2]
  ETS1 binding intensity: 7460
RUNX1 [3]
  RUNX1 binding intensity: 1180

## CAGCTCCGACTTCCGGGTGCGGTACGGCGAAGCAGA
ETS1 [1]
  ETS1 binding intensity: 1320
ETS1 [2]
  ETS1 binding intensity: 1610
RUNX1 [3]
  RUNX1 binding intensity: 2140

## CCCCGCCTCTTCCGCTTCTGTGGTCTGATCTGCCTG
ETS1 [1]
  ETS1 binding intensity: 704
ETS1 [2]
  ETS1 binding intensity: 1040
RUNX1 [3]
  RUNX1 binding intensity: 3860

## TGCGAGCACCCGGAAGCCGCTTGCGGGCTCCCGGAG
ETS1 [1]
  ETS1 binding intensity: 2840
ETS1 [2]
  ETS1 binding intensity: 5620
RUNX1 [3]
  RUNX1 binding intensity: 999

## GAGCAGTGGTGGGAAATGTGGGGTTGGGGGTAAAGG
ETS1 [1]
  ETS1 binding intensity: 493
ETS1 [2]
  ETS1 binding intensity: 390
RUNX1 [3]
  RUNX1 binding intensity: 843

## TACATCTTCAGAGGAAGTGGGTTTGTGTATCTTTGA
ETS1 [1]
  ETS1 binding intensity: 2460
ETS1 [2]
  ETS1 binding intensity: 3750
RUNX1 [3]
  RUNX1 binding intensity: 1380

## GATGGTGTCTTTTGGGGATGTGGGTTTGGGGGATGG
ETS1 [1]
  ETS1 binding intensity: 564
ETS1 [2]
  ETS1 binding intensity: 1610
RUNX1 [3]
  RUNX1 binding intensity: 961

## CTTCTGAGAGGAGGATGTGGTCAGATACCTACAAAT
ETS1 [1]
  ETS1 binding intensity: 1030
ETS1 [2]
  ETS1 binding intensity: 7800
RUNX1 [3]
  RUNX1 binding intensity: 1650

## GGGGCGGCTTCCGGCGGCGTGACCTGACCGCAAGAG
ETS1 [1]
  ETS1 binding intensity: 995
ETS1 [2]
  ETS1 binding intensity: 4920
RUNX1 [3]
  RUNX1 binding intensity: 9110

## ATGTTAACATCCTGCCATGAAAACCGCAAGAAGGGC
ETS1 [1]
  ETS1 binding intensity: 680
ETS1 [2]
  ETS1 binding intensity: 3730
RUNX1 [3]
  RUNX1 binding intensity: 26000

## TGCAGCCTATTTCCTCTAACCCGCAGATCCACTATG
ETS1 [1]
  ETS1 binding intensity: 536
ETS1 [2]
  ETS1 binding intensity: 728
RUNX1 [3]
  RUNX1 binding intensity: 2250

## TCAGGGGTGGGAGGAAGTGGTTAGGATCAGCCTGGG
ETS1 [1]
  ETS1 binding intensity: 1910
ETS1 [2]
  ETS1 binding intensity: 3120
RUNX1 [3]
  RUNX1 binding intensity: 2680

## CCGGGAAGGCGGAAGCAGCAGAGACGCCGCAAGGCC
ETS1 [1]
  ETS1 binding intensity: 1320
ETS1 [2]
  ETS1 binding intensity: 1560
RUNX1 [3]
  RUNX1 binding intensity: 980

## GAGTCTACAGCGGAAGCCACCACATGCCCCACCCCC
ETS1 [1]
  ETS1 binding intensity: 4820
ETS1 [2]
  ETS1 binding intensity: 5330
RUNX1 [3]
  RUNX1 binding intensity: 1200

## TCCAGGCATTTCCCCCATGTTGGCTCACCGCACTAT
ETS1 [1]
  ETS1 binding intensity: 416
ETS1 [2]
  ETS1 binding intensity: 594
RUNX1 [3]
  RUNX1 binding intensity: 1290

## CACCCAGTTTGAACTTCCTGGCGGTTTTGTTTACAC
ETS1 [1]
  ETS1 binding intensity: 673
ETS1 [2]
  ETS1 binding intensity: 853
RUNX1 [3]
  RUNX1 binding intensity: 1730

## ACGTGATGGCAGTCTTCCTGCCCACAAGTTCTGGTC
ETS1 [1]
  ETS1 binding intensity: 422
ETS1 [2]
  ETS1 binding intensity: 486
RUNX1 [3]
  RUNX1 binding intensity: 1440

## CTCCACCGGATGCAGCAATGAAGGCCGCAGGAATGG
ETS1 [1]
  ETS1 binding intensity: 3160
ETS1 [2]
  ETS1 binding intensity: 3990
RUNX1 [3]
  RUNX1 binding intensity: 1130

## GCGCGGCGCGACCGGACGCTGCGGGCGGGGAAGAGG
ETS1 [1]
  ETS1 binding intensity: 3230
ETS1 [2]
  ETS1 binding intensity: 5990
RUNX1 [3]
  RUNX1 binding intensity: 929

## CTGAAACAGGAAACAGACAAAGCCACAAGGTTCGCA
ETS1 [1]
  ETS1 binding intensity: 1840
ETS1 [2]
  ETS1 binding intensity: 5750
RUNX1 [3]
  RUNX1 binding intensity: 1780

## CACTTCCCCCAGCCTCTCTTTTTAATACCACAATAG
ETS1 [1]
  ETS1 binding intensity: 634
ETS1 [2]
  ETS1 binding intensity: 876
RUNX1 [3]
  RUNX1 binding intensity: 3290

## ATACAGACACAGGAAGTTGTGGGGAGTGCAAAAGCC
ETS1 [1]
  ETS1 binding intensity: 5090
ETS1 [2]
  ETS1 binding intensity: 5680
RUNX1 [3]
  RUNX1 binding intensity: 1530

## TCCCTAAGTCACATCCTGTGGGCAAAGGCCCTAGCA
ETS1 [1]
  ETS1 binding intensity: 880
ETS1 [2]
  ETS1 binding intensity: 935
RUNX1 [3]
  RUNX1 binding intensity: 1570

## GCAGAAGAGGAAATGGTTTGCCTGTGCGGTGGGGGA
ETS1 [1]
  ETS1 binding intensity: 1370
ETS1 [2]
  ETS1 binding intensity: 3280
RUNX1 [3]
  RUNX1 binding intensity: 999

## CAGAGAAACAGGAAGAACAGTGGTTTCAACTGAAAT
ETS1 [1]
  ETS1 binding intensity: 1310
ETS1 [2]
  ETS1 binding intensity: 1310
RUNX1 [3]
  RUNX1 binding intensity: 939

## GGGCTCCCAGAAGGATGTGGTTTCTGAGTACGTTGG
ETS1 [1]
  ETS1 binding intensity: 582
ETS1 [2]
  ETS1 binding intensity: 3520
RUNX1 [3]
  RUNX1 binding intensity: 1260

## GGGGGAAGCTTCCTGAGGTGAAATAGACCGCTGTGC
RUNX1 [4]
  RUNX1 binding intensity: 735
RUNX1 [3]
  RUNX1 binding intensity: 960

## AAGGGAGCCGCCCGGAAACCGCGCGGCAAAGATGCC
ETS1 [1]
  ETS1 binding intensity: 1560
ETS1 [2]
  ETS1 binding intensity: 2940
RUNX1 [3]
  RUNX1 binding intensity: 1050

## ACCGAAAACAGGGCCTTCCGCGGTTATACAGATCCT
RUNX1 [4]
  RUNX1 binding intensity: 868
RUNX1 [3]
  RUNX1 binding intensity: 998

## CTCAGGTTATCTAGGAAATCTACCGCACGCTAAAGT
RUNX1 [4]
  RUNX1 binding intensity: 858
RUNX1 [3]
  RUNX1 binding intensity: 793
